Source: PubChem
ERK EGF inh: EGF-driven ERK pathway inhibition; 130,000 compounds, 0.41% hits; Potency, µM (top dose mostly 11.5 µM), inactives show at the highest dose activity change, negative = inhibition, usual class: inhibitors; HEK293-V1b, EGF-stimulated phospho-ERK AlphaScreen; active = well fitted inhibition curve with a large enough effect;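 also: plate controls were stimulated vehicle wells for no effect and unstimulated vehicle basal for full effect; nearly all actives have a fitted effect of over 55% in size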
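Phospho-ERK1/2 measured by AlphaScreen (SureFire) after 5 min 25 nM EGF stimulation of V1b-expressing HEK293 cells preincubated 30 min at 37C with titrated compounds; data scaled to DMSO and EGF controls, Hill-fitted AC50.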
* marks the source's active call; other numbers are inactive results; ! = not active in a repeat; [ ] = dose if it differs, or a comment. The full list was thinned out, with hits kept by preference. Potency is read from the fitted curve at half-maximal effect.

SMILES	ERK EGF inh
Cc1nc(C)c(CCNC(=O)c2cccc(Cl)c2)s1	1%
COC(=O)c1cc2c(C)nn(C)c2s1	-6%[57.5 µM]
COc1ccc(/C=N/NC(=O)c2ccc(F)cc2)cc1CN1CCc2cc(OC)c(OC)cc2C1C (stereo unspecified)	6%
CN(C)c1ccc(C(=O)NNC(=O)c2ccc(Cl)cc2)cc1	-1%[57.5 µM]
Cc1cccnc1NC(=S)NC(=O)/C=C/c1ccccc1	2%
CCNC(=S)Nc1cccc(S(=O)(=O)Nc2ccccc2OC)c1	2%[57.5 µM]
O=C(N/N=C/c1cccnc1)c1ccccc1OCc1cccc(Br)c1	1%
Cc1ccc(CNCCNCCO)s1	-5%
c1cc2c(cc1C1CCCCC1)c1c3n2CCN[C@H]3CCC1	8%
CN1/C(=C\C=N\NC(=O)c2ccc(O)cc2)C(C)(C)c2ccccc21	0%
CC1=NN(C(N)=S)C(=O)C1N=Nc1ccccc1 (stereo unspecified)	4%
CC(=O)OC1COC(OC2C(O)C(C)OC(OC3C(OC4CCC5(C)C(CCC6(C)C5CC=C5C7CC(C)(C)CCC7(C(=O)O)CCC56C)C4(C)CO)OCC(O)C3O)C2O)C(O)C1OC(C)=O (stereo unspecified)	20µM*
Cc1cc(C(=O)COc2ccc3ccc(=O)oc3c2)c(C)n1Cc1cccs1	6%
COc1cc(OC)c2ccc(=O)oc2c1C(CCN1CCCC(C)C1)c1ccc(N(C)C)cc1 (stereo unspecified)	-20%[57.5 µM]
CC(=O)c1cnc(Nc2ccc(C)cc2)s1	-5%
O=C(Nc1cccc(Cl)c1)c1cc(N=Nc2ccc([N+](=O)[O-])cc2Cl)ccc1O	14µM*
COc1ccc(-c2csc(NC(=O)c3ccoc3C)n2)cc1	16µM*
CCC(C)CCCCC(=O)NC(CCN)C(=O)NC(C(=O)NC(CCN)C(=O)NC1CCNC(=O)C(C(C)O)NC(=O)C(CCN)NC(=O)C(CCN)NC(=O)C(CC(C)C)NC(=O)C(Cc2ccccc2)NC(=O)C(CCN)NC1=O)C(C)O (stereo unspecified)	14%
Cc1cc(-n2c(SCc3ccccc3F)nc3n[nH]c(C)c3c2=N)ccc1Cl	-12%
O=C(O)c1ccc(OCCn2ccnc2)cc1	-7%[57.5 µM]
CN1/C(=C\C=Nc2cc(S(=O)(=O)N3CCOCC3)ccc2N2CCOCC2)C(C)(C)c2ccccc21	-5%
CCc1ccc(NC(=O)C2(C)Cc3ccccc3C(=O)O2)cc1 (stereo unspecified)	22µM*
COc1ccc2[nH]c(C(=O)Nc3ccc4c(c3)OCO4)cc2c1	-2%[57.5 µM]
O=C(Nc1cccc(Cl)c1)c1ccc(F)c(S(=O)(=O)N2CCN(c3ccccn3)CC2)c1	5%
CC(C)n1cnc2c(NCc3ccc(S(N)(=O)=O)cc3)nc(NCc3ccc(S(N)(=O)=O)cc3)nc21	-7%[57.5 µM]
SMILES	ERK EGF inh
CCOC(=O)N1N=C(CC)CC1(O)C(F)(F)F (stereo unspecified)	-2%
CCOC(=O)C1=C2c3cc(OC)c(OC)cc3CC(C)(C)N2C(=O)C1=O	-6%
C[n+]1cc2c3c(ccc2c2ccc4cc5c(cc4c21)OCO5)OCO3	25µM*!
Cc1ccc2c(c1)c1c3n2CCCNC3CCC1 (stereo unspecified)	-15%[57.5 µM]
COc1ccc(C(=O)/C=C/c2ccc(N3CCCCC3)c([N+](=O)[O-])c2)cc1	32µM*
COc1cccc(/C=N/Nc2nc(-c3cccnc3)nc3ccccc23)c1	4%[57.5 µM]
COc1cc(C(=O)N2CCN(c3ccccc3OC)CC2)c([N+](=O)[O-])cc1OC	-3%
O=c1cc(-c2ccc(O)c(O)c2)oc2cc(O)cc(O)c12	-5%
CSc1ccc(NC(=O)Nc2cccn(Cc3ccccc3F)c2=O)cc1	3%
COc1ccc(-c2csc(NC(=O)c3ccc(S(C)(=O)=O)cc3)n2)cc1	-10%
NC(=O)c1ccc(N2CCCCCC2)c([N+](=O)[O-])c1	15%
Cc1cccc(Nc2nc(NCc3ccco3)c3ccccc3n2)c1	28µM*
COc1cccc(CC2(CO)CCCN(C/C=C/c3ccccc3OC)C2)c1 (stereo unspecified)	-21%
C/C(=N\NC(=O)CSc1nc(C)[nH]c1[N+](=O)[O-])c1ccc(F)cc1	-2%[57.5 µM]
OCCC1CN(Cc2cccnc2)CCN1CCc1ccccc1 (stereo unspecified)	2%
COc1ccc(-n2nc(C(N)=O)c(O)cc2=O)cc1	3%
COC1=C(Nc2ccc(C)cc2)C(=O)c2ccccc2C1=O	11µM*
O=C(O)C(c1ccccc1)N1C(=O)/C(=C/c2cccs2)SC1=S (stereo unspecified)	5%[57.5 µM]
COc1cc(C(=O)NC2CCCC2)c(Br)c(OC)c1OC	-3%
COc1ccc(/C=C/C(=O)O)cc1Cl	-2%[57.5 µM]
CCOc1ncccc1C(=O)N(C)CC(=O)Nc1ccc(C)cc1	-1%
CNC(=S)Nc1ccc(Cc2ccncc2)cc1	-2%[57.5 µM]
CCN=C1S/C(=C\c2ccc(N3CCOCC3)cc2C)C(=O)N1CC	5%
COc1ccccc1NS(=O)(=O)c1cccc(NC(=O)Nc2ccc(Cl)cc2)c1	28µM*
N#Cc1ccc(-c2csc(NC(=O)c3ccc(N4C(=O)CCC4=O)cc3)n2)cc1	-13%[57.5 µM]
O=C1c2c(O)ccc(O)c2C(=O)c2c(NCCNCCO)ccc(NCCNCCO)c21	20µM*!
Oc1ccc(/C=N/n2cnn(Cc3ccccc3Cl)c2=S)c(O)c1	-8%
